Source: PubChem BioAssay
Shown are actives, neighbours in structure and some others; about 3.2% of the full set was active somewhere.
Pol III holo inh = qHTS Assay for Inhibitors of DNA Polymerase III Holoenzyme System; reconstituted DNA polymerase III holoenzyme replication, biochemical; Potency, µM (highest dose often 57.1 µM); hit rate 0.25% among 71,000; AID 603, 2007
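Reconstituted *E. coli* holoenzyme (0.35 nM Pol III, 1 nM beta, 154 nM SSB, 2 nM primase) was preincubated with compound for 15 min at RT. Synthesis on 1.4 nM ssM13Gori ran 35 min, then was stopped with PicoGreen/EDTA and read as dsDNA fluorescence.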
ERK AVP inh = qHTS Assay for Inhibitors of the ERK Signaling Pathway using a Homogeneous Screening Assay | HEK293-V1b, vasopressin-stimulated pERK AlphaScreen | Potency, µM (titrated, usually from 57.5 µM), actives largely listed as inhibitors | hit rate 0.99% among 72,000 | AID 995, 2007; note: nearly all actives have a fitted effect of over 55% in size
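HEK293 cells stably expressing V1b receptor, seeded overnight in 1% FBS, were treated with compounds for 30 min at 37C, then stimulated 5 min with 25 nM vasopressin; phospho-ERK read by AlphaScreen SureFire after lysis.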
Tau fil binding = qHTS Assay for Tau Filament Binding | Microtubule-associated protein tau (Homo sapiens), P10636 | recombinant tau filaments, thioflavin S fluorescence, 15 h; filaments grown with octadecylsulfate alongside compound | Potency, µM (doses to about 57.1 µM) | hit rate 2% among 71,000 | AID 596, 2007;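 note: actives lower thioflavin S fluorescence by blocking filaments or displacing dye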
Target sequence (P10636 whole entry, looked up): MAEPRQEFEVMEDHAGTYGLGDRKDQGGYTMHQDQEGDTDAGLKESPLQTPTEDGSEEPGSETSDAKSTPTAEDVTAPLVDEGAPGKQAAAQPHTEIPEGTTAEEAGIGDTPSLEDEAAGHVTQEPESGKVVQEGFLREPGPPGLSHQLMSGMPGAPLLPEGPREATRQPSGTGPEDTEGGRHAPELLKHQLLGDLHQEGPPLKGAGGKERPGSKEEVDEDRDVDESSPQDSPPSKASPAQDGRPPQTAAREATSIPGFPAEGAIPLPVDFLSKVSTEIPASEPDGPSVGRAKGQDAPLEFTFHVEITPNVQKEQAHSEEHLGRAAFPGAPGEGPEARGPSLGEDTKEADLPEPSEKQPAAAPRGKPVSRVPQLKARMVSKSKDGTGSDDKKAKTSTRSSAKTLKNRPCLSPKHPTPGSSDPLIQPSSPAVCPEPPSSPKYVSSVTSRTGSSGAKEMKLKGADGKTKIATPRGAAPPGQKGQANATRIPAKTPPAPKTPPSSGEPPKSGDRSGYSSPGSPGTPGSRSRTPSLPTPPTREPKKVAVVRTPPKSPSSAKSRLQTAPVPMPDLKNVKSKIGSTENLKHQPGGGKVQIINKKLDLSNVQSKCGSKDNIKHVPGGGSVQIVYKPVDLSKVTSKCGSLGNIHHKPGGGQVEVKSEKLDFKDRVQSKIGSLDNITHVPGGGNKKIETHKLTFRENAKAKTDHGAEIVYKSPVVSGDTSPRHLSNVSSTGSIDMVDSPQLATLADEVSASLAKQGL
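Tau 2 uM in ThS buffer dispensed; compound added; 60 uM ODS added (finals 1 uM tau, 30 uM ODS); 15 h 37 C; fluor ex450/em510.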
YjeE inh = qHTS Assay for Inhibitors of YjeE | tRNA threonylcarbamoyladenosine biosynthesis protein TsaE (Escherichia coli (strain … | purified YjeE enzyme, qHTS inhibition assay | Potency, µM | hit rate 0.05% among 71,000 | AID 605, 2007
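Fluorescence polarization of a BODIPY Texas Red–ADP probe (2 uM) bound to purified YjeE (10 uM) was read after 15 min room-temperature incubation with compounds. Loss of polarization marks inhibitors; ADP serves as titrated control.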
p53ts 39C kill = qHTS Screen for Compounds that Selectively Target Cancer Cells with p53 Mutations: Cytotoxicity of p53ts Cells at the Nonpermissive Temperature; hit rate 1.5% among 130,000; H1299-p53A138V viability at 39C, ATP luminescence, 24 h; Potency, µM (doses to about 46.1 µM), most hits filed as cytotoxic; AID 902, 2007; note: nearly all actives have a fitted effect of over 55% in size
p53ts 32C tox = qHTS Screen for Compounds that Selectively Target Cancer Cells with p53 Mutations: Cytotoxicity of p53ts Cells at the Permissive Temperature | H1299-p53A138V at 32C, ATP luminescence viability, 24 h | Potency, µM (doses to about 46.1 µM), hits mostly cytotoxic | hit rate 0.93% among 130,000 | AID 924, 2007; note: nearly all actives have a fitted effect of over 55% in size
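ATP-content luminescence (ATPlite) read-out after 24 h compound exposure at 32C in H1299-p53A138V cells (600/well). Tested up to 46 uM. Normalized to DMSO (0%) and 100 uM tamoxifen (100% killing); Hill-fit AC50.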
A number is an active result; ! = repeats disagree; [ ] = remark or other dose. Calls come from the whole dose curve; as a rule, active = well fitted curve in the direction sought with a large enough effect; inconclusive = small, poorly fitted or top-dose-only effect, or another doubt; inactive = no such curve, though single readings can be large; an effect the other way counts as inactive or inconclusive.

Results for CCOC(=O)C1=C(C)N=c2s/c(=C/c3ccco3)c(=O)n2C1c1cccc(OC)c1 (stereo not given) ?
Pol III holo inh: inactive; ERK AVP inh: inconclusive; Tau fil binding: 3.2µM; YjeE inh: inactive; p53ts 39C kill: inactive; p53ts 32C tox: inactive

How did Cn1c(=O)c(-c2cc(F)cc(F)c2)nc2cnc(Oc3ccccc3)nc21 do in these assays?
Pol III holo inh: inactive; ERK AVP inh: inactive; Tau fil binding: 13µM; YjeE inh: inactive; p53ts 39C kill: inactive; p53ts 32C tox: inactive

What do the screens show for `COC(=O)c1cc2sccc2n1CC(=O)Nc1cc(Cl)ccc1OC`?
p53ts 39C kill: inconclusive; p53ts 32C tox: inactive

What do the screens show for `O=C(COC(=O)c1cccs1)c1ccc2ccccc2c1`?
p53ts 39C kill: inactive; p53ts 32C tox: inactive

How did CCOC(=O)Cc1csc(NC(=O)CSc2nnc(-c3ccc(F)cc3)o2)n1 do in these assays?
Pol III holo inh: inactive; ERK AVP inh: inactive; Tau fil binding: inactive; YjeE inh: inactive; p53ts 39C kill: inconclusive; p53ts 32C tox: inconclusive

What do the screens show for `C[C@@H](c1ccccc1)N1C(=O)[C@H]2[C@@H]3[C@H](O)C=CC(=O)[C@H]3CC[C@H]2C1=O`?
ERK AVP inh: inactive[11.5 µM]; p53ts 39C kill: inactive[9.22 µM]; p53ts 32C tox: inactive[9.22 µM]

Results for COc1ccc(C)cc1NC(=O)c1nnn(-c2c(C)cccc2C)c1C ?
p53ts 39C kill: inactive; p53ts 32C tox: inactive

Results for COc1ccc(NC(=O)c2cc3nc(-c4ccc(C)c(C)c4)cc(C(F)(F)F)n3n2)cc1 ?
p53ts 39C kill: 10µM; p53ts 32C tox: inactive

What do the screens show for `CC(=O)C(C(C)=O)c1c(Cl)c(O)c(O)c2c(C(=O)c3ccccc3)coc12`?
Pol III holo inh: inactive; ERK AVP inh: inconclusive; Tau fil binding: 25.1µM; YjeE inh: inactive; p53ts 39C kill: inconclusive; p53ts 32C tox: 12.6µM

How did CC(C)c1ccc(Nc2cc(C(=O)NC3CCCCC3)c3ccccc3n2)cc1 do in these assays?
p53ts 39C kill: inactive; p53ts 32C tox: inactive

How did COc1ccc(CC(=O)N2CC3(C)CC2CC(C)(C)C3)cc1OC (stereo not given) do in these assays?
Pol III holo inh: inactive[11.4 µM]; ERK AVP inh: 31.6µM; Tau fil binding: inactive[11.4 µM]; YjeE inh: inactive; p53ts 39C kill: inactive; p53ts 32C tox: inactive

How did COc1cc(C2c3c(oc4ccccc4c3=O)C(=O)N2c2ccc(C)cn2)ccc1O (stereo not given) do in these assays?
Pol III holo inh: inactive; ERK AVP inh: inconclusive; Tau fil binding: 12.6µM; YjeE inh: inactive; p53ts 39C kill: inactive; p53ts 32C tox: inactive

How did CC1CCN(c2ccc(-c3nc(C(C)C)no3)cc2[N+](=O)[O-])CC1 do in these assays?
p53ts 39C kill: inactive; p53ts 32C tox: inactive

How did CCOc1ccc(-c2nonc2NC(=O)c2oc3ccc(Cl)cc3c2C)cc1 do in these assays?
p53ts 39C kill: inactive; p53ts 32C tox: inactive

What do the screens show for `COc1cccc(CCc2ccccc2OCC[C@@H]2C[C@@H](O)CN2C)c1`?
ERK AVP inh: inactive; p53ts 39C kill: 12.6µM; p53ts 32C tox: inconclusive

How did CC(=O)c1ccc(S(=O)(=O)Nc2cccc(-c3ccc(N4CCCCCC4)nn3)c2)cc1 do in these assays?
p53ts 39C kill: 6.3µM; p53ts 32C tox: inconclusive

How did Cc1ccc(C2=CC(c3ccccc3C)n3c(nc4ccccc43)N2)cc1 (stereo not given) do in these assays?
p53ts 39C kill: 5µM; p53ts 32C tox: inconclusive

Results for CO[C@H]1C=CO[C@]2(C)Oc3c(C)c(O)c4c(O)c(c5c(c4c3C2=O)NC2(CCN(CC(C)C)CC2)N=5)=NC(=O)C(C)=CC=C[C@@H](C)[C@@H](O)[C@@H](C)[C@@H](O)[C@@H](C)[C@@H](OC(C)=O)[C@@H]1C ?
Pol III holo inh: inactive; ERK AVP inh: inactive; Tau fil binding: 1.58µM; YjeE inh: inactive; p53ts 39C kill: inactive; p53ts 32C tox: inactive

How did COc1ccc(Nc2nc(N)nc(CSc3n[nH]c(-c4ccccc4)n3)n2)cc1 do in these assays?
Pol III holo inh: inactive; ERK AVP inh: inactive; Tau fil binding: inactive; YjeE inh: inactive; p53ts 39C kill: inactive; p53ts 32C tox: inactive

How did COC(=O)C1=C(C)N(Cc2ccccc2)C2=C(C(C)=O)C(c3ccccc3)[C@@](O)(C(=O)OC)C(=O)N2C1c1ccccc1 (stereo not given in full) do in these assays?
ERK AVP inh: inactive[11.5 µM]; p53ts 39C kill: inactive[9.22 µM]; p53ts 32C tox: inactive[9.22 µM]

Results for Cc1ccccc1Cn1cc(NC(=O)c2cc3nc(-c4ccco4)cc(C(F)(F)F)n3n2)cn1 ?
Pol III holo inh: inactive; ERK AVP inh: inactive; Tau fil binding: 3.2µM; YjeE inh: inactive; p53ts 39C kill: inactive; p53ts 32C tox: inactive

What do the screens show for `CCN(CC)c1ccc(-c2nc(-c3ccccn3)no2)cc1[N+](=O)[O-]`?
p53ts 39C kill: inactive; p53ts 32C tox: inactive

Results for N[C@@H](CSS(=O)(=O)O)C(=O)O ?
Pol III holo inh: inactive; ERK AVP inh: inactive; Tau fil binding: inactive; YjeE inh: inactive; p53ts 39C kill: inactive; p53ts 32C tox: inactive

How did Cc1ccccc1NC(=O)Cn1c(=O)n(CCCCCC(=O)NCc2ccccc2Cl)c(=O)c2sccc21 do in these assays?
p53ts 39C kill: inactive; p53ts 32C tox: inactive

What do the screens show for `Cc1ccc(NC(=O)CSc2nnc(COc3ccc(Cl)cc3)o2)cc1`?
p53ts 39C kill: inactive; p53ts 32C tox: inactive

How did COc1cc(/C=C/C(=O)O)cc(OC)c1OC do in these assays?
ERK AVP inh: inactive; p53ts 39C kill: inactive; p53ts 32C tox: inactive

Results for N#CC(=C(/N)Sc1ccccc1N)/C(C#N)=C(/N)Sc1ccccc1N ?
Pol III holo inh: inactive; ERK AVP inh: 0.2µM; Tau fil binding: inconclusive; YjeE inh: inactive; p53ts 39C kill: inactive; p53ts 32C tox: inactive

What do the screens show for `O=C(/C=C/Nc1ccc(F)cc1)c1ccco1`?
Pol III holo inh: inactive; ERK AVP inh: inactive; Tau fil binding: inactive; YjeE inh: inactive; p53ts 39C kill: 12.6µM; p53ts 32C tox: 7.94µM

Results for CCOC(=O)c1ccccc1NC(=O)CSc1nc2ncccc2o1 ?
p53ts 39C kill: inconclusive; p53ts 32C tox: inactive

What do the screens show for `O=C(Nc1ccc(C(F)(F)F)cc1)C(Cc1ccccc1)n1cccc1` (stereo not given)?
p53ts 39C kill: 20µM; p53ts 32C tox: inactive

What do the screens show for `CCCCN(CC)CCCNC(=O)c1ccc2c(c1)N(Cc1ccc(C)cc1)C(=O)c1ccccc1S2`?
p53ts 39C kill: 13µM; p53ts 32C tox: inconclusive

Results for O=C(CCCCn1c(=O)c2ccccc2n(Cc2cccc(Cl)c2)c1=O)NCc1ccc2c(c1)OCO2 ?
p53ts 39C kill: inactive; p53ts 32C tox: inactive
